Myelination data for eleven compounds are collected here from the supplement of paper PMC4840960.

Where a name gives a salt, the structure may show the parent alone. Unmarked numbers belong to inactive results.

The experiment has as its system E18 rat cortical neuron-glia co-culture. Description: myelination (MBP fiber length per Olig2+ nucleus), % of 1 µM DAPT response (DMSO = 0) (% of DAPT); higher = more myelination, active = 50 or more. Conditions: 5 µM; treatment time: 8 days (DIV5-DIV13). The method in brief: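 Rat cortical co-cultures from E18 tissue were dissociated with papain and plated at 20,000 cells/well on 96-well plates coated with poly-d-lysine/laminin. From DIV5 to DIV13, library compounds were added at 1 or 5 µM in myelination medium. After fixation in 4 % paraformaldehyde, cultures were immunostained for MBP and Olig2 and counterstained with DAPI, and four 10X fields were analysed in each of duplicate wells. The myelination value is the length of continuous straight MBP fibers per Olig2+ nucleus, normalised so that 0.1 % DMSO is 0 and a 1 µM positive control is 100.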
`CCOC(=O)[C@H](CCc1ccccc1)N[C@H]1CCc2ccccc2N(CC(=O)O)C1=O` [Benazepril]: the myelination is -6.97.
As to `Cc1cc2c(s1)Nc1ccccc1N=C2N1CCN(C)CC1` [Olanzapine], the myelination is -13.5.
As to `CC1=C(C/C=C(\C)CCC[C@H](C)CCC[C@H](C)CCCC(C)C)C(=O)c2ccccc2C1=O` [Phylloquinone], the myelination was -10.2.
As for `CN(CCO)CC(O)Cn1cnc2c1c(=O)n(C)c(=O)n2C` (stereo unspecified) [Jupal], the figure is -10.5; as for `C[C@H]1C[C@@H]2[C@H]([C@@H](O)C[C@@]3(C)[C@H]2CC[C@]3(O)C(=O)CO)[C@@]2(C)C=CC(=O)C=C12` [Methylprednisolone], 2.01.
Regarding `CC(=O)OCC(=O)[C@@]1(O)CC[C@H]2[C@@H]3CCC4=CC(=O)C=C[C@]4(C)[C@H]3[C@@H](O)C[C@@]21C` [Prednisolone acetate], the myelination was -10.6.
Take `Clc1cccc(Cl)c1NC1=NCCN1` [Clonidine hydrochloride]: the myelination was -5.88.
`Cn1ccnc1S` [Methimazole]: the myelination is -15.9.
In the case of `C[C@@H]1C[C@H]2[C@@H]3C[C@H](F)C4=CC(=O)C(Cl)=C[C@]4(C)[C@@]3(F)[C@@H](O)C[C@]2(C)[C@@]1(O)C(=O)CO` [Halometasone hydrate], the myelination is -30.1.
As for `COc1c(N2C[C@@H]3CCCN[C@@H]3C2)c(F)cc2c(=O)c(C(=O)O)cn(C3CC3)c12` [Moxifloxacin], the figure is -17.6; as for `CC(C)NCC(O)c1ccc(O)c(O)c1` (stereo unspecified) [Isoproterenol], 10.5.
